Assay outcomes (PubChem BioAssay)
RBX1-CUL1 inh = human ROC1-CUL1 E3 ligase inhibition; P62877+Q13616; in vitro K48 di-Ub FRET, acceptor:donor ratio, 45 min; inhibition, % at 10 µM; 0.6% of 140,000 active; AID 1347404; in the data active = inhibition above about 25%
Each line names hits and unclear results; the compound was inactive in the other large screens. The full list was thinned out, with hits kept by preference.

O=C(Cn1cnc2ccccc21)N1CCCC(CO)(Cc2ccccc2F)C1 (configuration not stated)	none
Cc1ccc(-c2[nH]nc3c2C(c2ccc4c(c2)OCO4)C(C#N)C(=N)O3)cc1 (configuration not stated)	none
O=C1CC(CSc2nc3ccccc3[nH]2)=NC(=O)N1	none
Cc1ccc2nc(CCC(C)C3CCC4C5CC[C@@H]6CC(O)CC[C@]6(C)C5CC[C@]34C)[nH]c2c1 (some centres not stated)	none
O=C1CC(=NCC2CCCO2)C(=O)CC(c2ccccc2)C1 (configuration not stated)	none
COc1ccccc1/C=C/C(=O)c1ccccc1	none
Cc1cc(C(=O)O)ccc1-c1ccc(/C=C2\SC(=O)N(CC(=O)N3CCOCC3)C2=O)o1	none
CCOc1ccc(C23Oc4ccccc4C(c4ccccc4C)C2C3(Cl)Cl)cc1 (configuration not stated)	none
COc1cccc(C=Nc2ccc(C(N)=O)cc2)c1O	none
O=C(Cc1cccs1)Nc1ccc(Cc2cccc(NC(=O)Cc3cccs3)c2C(=O)O)cc1C(=O)O	RBX1-CUL1 inh 27
CCCCC(=O)Nc1cccc2cccc(S(=O)(=O)O)c12	RBX1-CUL1 inh 95
C=CCN1C(=O)NC(=O)/C(=C\c2cc(Br)ccc2OCc2ccc(Cl)cc2Cl)C1=O	RBX1-CUL1 inh 101.0
COc1ccc(-n2cc(Cl)nc(N3CCC[C@H]3C(=O)O)c2=O)cc1	none
Cc1ccccc1CNC(=O)c1cc(NC(=O)CC2CCCC2)cc2nc(C3CCCO3)n(C)c12 (configuration not stated)	none
Cc1[nH]nc2c1C1(C(=O)Nc3ccc(F)cc31)C(C#N)C(=N)O2 (configuration not stated)	none
Cc1[nH][nH]c(=O)c1C(c1c(C)[nH][nH]c1=O)c1cn(Cc2ccccc2Cl)c2ccccc12	RBX1-CUL1 inh 67.8
Cc1ccc(C(=O)O)cc1-c1ccc(/C=C2\SC(=O)N(Cc3ccccc3F)C2=O)o1	RBX1-CUL1 inh 50
Cc1ccc(N2C(=O)/C(=C/c3cccn3-c3cccc(C(=O)O)c3)C(=O)NC2=S)c(C)c1	RBX1-CUL1 inh 97
Fc1ccc(-c2cc(-c3ccccc3)nc(-n3cccn3)n2)cc1	none
Oc1ccc(CCN=Cc2ccccc2)cc1	none
CN1C(=O)C(O)(CC(=O)c2cccc(Br)c2)c2ccccc21 (configuration not stated)	none
S=c1[nH]nc(-c2ccccc2)n1-c1ccc(Cl)cc1	none
Cc1ccc(C(=O)O)c2c1N[C@@H](c1ccccc1F)[C@H]1CC=C[C@@H]21	RBX1-CUL1 inh 33.0
O=C1C(=C/C=C/c2ccccc2Cl)C(=O)N(c2ccccc2)C(=S)N1c1ccccc1	none
Cc1ccc(N2NC(=O)/C(=C\c3ccc(N(C)C)c(Br)c3)C2=O)cc1Cl	none
N#CC1=C(c2ccccc2)CC(C(F)(F)F)=NC1=S	none
Cc1ccc(Sc2cc(NS(=O)(=O)c3ccccc3)c3ccccc3c2O)cc1	RBX1-CUL1 inh 70.1
CCC(C)N1C(=O)S/C(=C/c2ccccc2Br)C1=O (configuration not stated)	none
CCc1ccc(S(=O)(=O)NCC(=O)O)cc1	none
COc1cc(/C=C2/C(=O)N(c3ccc(Cl)c(Cl)c3)N=C2C)cc(OC)c1O	none
COc1ccc2c(c1)Cc1sc(NC(=O)c3cccc(Br)c3)nc1-2	none
O=C1N=c2ccccc2=C1c1sc(Nc2ccc(O)cc2)nc1O	RBX1-CUL1 inh 31.6
O=C(O)c1cc(-c2ccccc2)nc2c(Cl)ccc(Cl)c12	none
CCN=C1CC=CC=C(C(=O)/C=C/c2ccccc2Br)C1=O	RBX1-CUL1 inh 36.3
CSc1nc2sccn2c(=O)c1C#N	none
CCOC(=O)C1(Cc2ccccc2)CCN(Cc2cc(C)[nH]n2)CC1	none
O=C1NN(c2ccccc2)C(=O)/C1=C/c1ccccc1	none
O=C(CCc1ccco1)N1CCC(C2CCN(c3ncccn3)CC2)C1 (configuration not stated)	none
CCOc1cc(/C=C2\C(=O)NN(c3ccccc3)C2=O)cc(Cl)c1OCc1c(Cl)cccc1Cl	RBX1-CUL1 inh 86.0
CC(C)COc1cccc(-c2cc(C(=O)Nc3ccc(Cl)cc3C(=O)c3ccccc3)c3ccccc3n2)c1	none
CCOc1ccc(C2CC(=O)NC3=C2C(=O)C(C(=O)OC)C(C)C3)cc1 (configuration not stated)	none
COc1ccc(C(=O)c2coc3c2cc(O)c2ccccc23)cc1	none
O=C(Nc1cccc(N2CCNC2=O)c1)C1CC12CCN(C(=O)c1ccccc1Cl)CC2 (configuration not stated)	none
O=C1OC2(CCCCC2)OC(=O)C1=Cc1cn(Cc2ccccc2Cl)c2ccccc12	none
Fc1ccc(/C=C/c2nn3c(-c4ccco4)nnc3s2)cc1	none
Cc1ccc(C(=O)NC(c2nnc(SCC(=O)N3CCN(c4ccccc4)CC3)n2C)C(C)C)cc1 (configuration not stated)	none
CN(C)c1ccc(/C=C2\C(=O)NN(c3ccccc3)C2=O)cc1Br	none
CCOC(=O)C1=C(C)c2c([nH]c3ccccc23)CC1	none
COc1ccc(OC)c(-c2cc(C(=O)N/N=C/C=C/c3ccco3)c3ccccc3n2)c1	none
C/C(=N\NC(=O)C1CCN(Cc2ccc(F)cc2Cl)CC1)c1cccc(NC(=O)c2ccncc2)c1	none
CCOc1cc(/C=C2/SC(=S)N(C(CCC(=O)O)C(=O)O)C2=O)ccc1O (configuration not stated)	none
CCCCOc1ccc(/C=C2/C(=O)N(c3cccc(Cl)c3C)N=C2C)cc1OC	none
O=c1c2cc(-c3ccc([N+](=O)[O-])cc3)sc2nc2n1CCC2	none
CCOc1cc(/C=C2\C(=O)NN(c3ccccc3)C2=O)cc(Cl)c1OCc1cccc(C)c1	RBX1-CUL1 inh 37.9
CCOc1cc(/C=C2\C(=O)NN(c3ccccc3)C2=O)cc(Br)c1OCc1cccc(C)c1	none
CCCNC(=O)c1nnn(-c2ccc(OCCC)cc2)c1C	none
COc1cc(C=C2C(=O)OC(c3ccccc3)OC2=O)cc(Cl)c1O (configuration not stated)	none
COc1cc(CC2=NC(=S)N(C)C2=O)cc(Br)c1O	none
COc1ccc(NC(=O)CSc2nnc(-c3cnn(-c4ccccc4)c3-n3cccc3)o2)cc1	none
CC(C)(C)C(=O)N1CCN(Cc2ccc(Cl)c(Cl)c2)CC1	none
CC1(C)OC(c2cccc(NS(=O)(=O)Cc3ccccc3)c2)OC1(C)C	none
O=C1NC(=S)N(c2ccccc2)C(=O)/C1=C/c1cc([N+](=O)[O-])c(O)cc1O	RBX1-CUL1 inh 94
C=CCn1c(COc2ccc3ccccc3c2)nnc1SCC(=O)Nc1ccc(OC)cc1	none
O=C1CSC2(C(=O)Nc3ccccc32)N1c1ccc(Br)cc1 (configuration not stated)	none
Cc1ccc(OC(C)C(=O)Nc2ccccc2)cc1 (configuration not stated)	none
COc1ccccc1N1C(=O)c2cccc3c(Nc4cccc(Cl)c4)c([N+](=O)[O-])cc(c23)C1=O	none
Cc1nn(Cc2ccc(C(=O)N/N=C/c3ccc(F)cc3)cc2)c(C)c1Br	none
Cc1cc(Br)cc(C)c1NC(=O)CSc1nnc(COc2ccccc2)n1N	none
Cc1ccccc1N=C1CC=CC=CC1=O	none
O=C(/C=C/C(=O)c1ccccc1)c1ccccc1	RBX1-CUL1 inh 26.7
CC(=O)OC1CC[C@](C)(C2CC[C@]3(C)C(C(C)CCCC(C)C)CCC3C2C(=O)O)C(=O)C1 (some centres not stated)	none
CCOc1ccccc1CNn1c(C)nnc1SCc1ccccc1F	none
N#CC1=C(c2ccco2)C2CCCCC2=NC1=S (configuration not stated)	none
Nc1ccc2c(c1)C/C(=C/c1ccco1)C2=O	RBX1-CUL1 inh 30.6
COc1cc(-c2nnc(/C=C/c3ccccc3)o2)cc(OC)c1OC	none
OC(COc1ccc2c(c1)OCO2)CN1CCN(C(c2ccccc2)c2ccccc2)CC1 (configuration not stated)	none
CCCN1CCN(CCCNC(=O)c2ccc3c(c2)sc2nc(-c4ccc(OCC)cc4)cn23)CC1	none
O=C(Cn1cnc2ccc(Cl)cc2c1=O)Nc1ccc2ccccc2c1	none
O=C(Nc1ccc2cc3ccc(NC(=O)c4ccc(=O)oc4)cc3nc2c1)c1ccc(=O)oc1	RBX1-CUL1 inh 40
CCCN1C(=O)/C(=C\c2cccn2-c2cccc(C(F)(F)F)c2)C(=O)N(c2ccccc2)C1=S	none
Nc1c(Cl)cc2nn(-c3ccccc3)nc2c1Br	RBX1-CUL1 inh 31.2
